Legend:
Assay in all cases: PBM binding z-score (relative to random genomic background probes); higher = stronger binding; sequences stand for … in GC…GCGATTGACAGCGTAGAATGAAGG
[1] = system: RARb homodimer (NR concentration 270 nM)
Summary of the method: (§1)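 Custom Agilent 4×180K protein-binding microarrays carried double-stranded probes, each with a 34-nt variable region. These regions held direct-repeat seeds, single-nucleotide variants, half-site ablations and random human genomic background sequences. Ligand-free nuclear receptor dimers were incubated on the arrays for 1 h, antibodies against each partner (one per run) detected binding, and scanned fluorescence was regression-normalized. Binding z-scores take the random background probes as reference.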

[2] = system: RARg:RXRa (NR concentration 270 nM, RXRa partner concentration 90 nM)
Summary of the method: as §1

[3] = system: RARg homodimer (NR concentration 270 nM)
Summary of the method: as §1

[4] = system: RXRa DBDmut IVT, anti-RXR (DBD mutation: RXRa K156A/R161A, NR concentration 90 nM)
Summary of the method: as §1

[5] = system: RXRa homodimer (NR concentration 180 nM)
Summary of the method: as §1

[6] = system: THRa:RXRa (NR concentration 90 nM, RXRa partner concentration 90 nM)
Summary of the method: as §1

[7] = system: THRa homodimer (NR concentration 90 nM)
Summary of the method: as §1

[8] = system: VDR homodimer (NR concentration 270 nM)
Summary of the method: as §1

Sequence | PBM binding z-score [1] | PBM binding z-score [2] | PBM binding z-score [3] | PBM binding z-score [4] | PBM binding z-score [5] | PBM binding z-score [6] | PBM binding z-score [7] | PBM binding z-score [8]
ACTATTAGTTGACTTAGGGTAACCGATACGACGC | 0.611 | 0.744 | 0.754 | 0.853 | 0.525 | 2.77 | 1.43 | 0.184
GTACCAAGGTGAATAGGTAGTTGATGAGTAGGCG | 0.555 | 0.67 | 0.626 | -0.423 | 0.629 | 1.14 | 0.657 | 0.0253
CGTCCAAGGTCAATGCTAGGGCAGTGAAAGCATT | 4.25 | 6.47 | 6.26 | 3.44 | 4.5 | 3.96 | 1.89 | 1.93
ATATGTAGGCTACATCCGGGTCATTCAGGCTATG | 2.14 | 1.7 | 1.22 | 0.518 | 1.95 | 2.91 | 2.14 | 2.15
CGTACTGGGCCAAAAAGGTCATTGATGCCGATAA | 4.63 | 4.76 | 4.11 | 1.07 | 4.86 | 3.15 | 0.617 | 2.61
TCGAGTAGGTTACCAATGGGGCATGCAGCTTTCT | 0.595 | 1.02 | 0.374 | 0.239 | 0.609 | 0.0319 | -0.807 | -0.473
GTACCAAGGTGTATAGGTCGTTGATGAGTAGGCG | 0.761 | 0.597 | 0.288 | 0.186 | 0.791 | 0.249 | -0.307 | 0.945
AGAATGAGGTTAAGATCAGGCAAACAGAATACAT | 0.764 | 2.13 | 1.63 | 0.944 | 2.49 | 2.86 | 0.441 | 0.247
CGAACGAGAGCATGAGTTGATAGCAAATGCCGAT | -0.657 | -0.0472 | 0.132 | 0.193 | -0.065 | -0.724 | -1.07 | 0.244
TCTCGGAGGACACGAAAGGTCAGATCTCGACATC | 4.71 | 4.58 | 4.87 | 1.53 | 3.65 | 3.82 | 1.45 | 1.13
GGAACGAGGGCATTCAAGTTGATAGCATGGCGAT | 0.771 | 1.04 | 1.74 | 3.23 | 0.697 | 3.52 | -0.291 | 2.77
TCGAGTAGGTTAGTCGCGGCATTCAGCCAACATA | -0.376 | -0.336 | -0.495 | -0.209 | -0.0361 | -0.287 | -1.14 | -0.682
CGAACTAGGTCATTGACAGGACAGAGAATAGTAA | 2.47 | 4.41 | 4.12 | 2.25 | 2.5 | 2.8 | 0.787 | 1.26
TTACCAAGGTGAAAGGTGGTTGATGCACGCCTTG | 0.622 | 0.898 | 0.626 | -0.437 | 1.61 | 1.73 | 0.529 | -0.166
TCTAGTTGGTCACGGAGGTGACACACGACGGGTA | 1.71 | 1.6 | 1.86 | 0.0966 | 1.37 | 1.47 | 0.665 | 0.176
GCTAGTTGGTCAGTAAAAGGTCGCACACCGGTCG | 2.98 | 2.68 | 1.8 | 0.145 | 1.95 | 1.61 | 0.192 | 0.447
GGCACGAGGGCAAAGTTGATAGCATCTGTCGACG | 1.26 | 2.26 | 1.99 | 2.39 | 2.19 | 1.33 | -0.552 | 1.29
CGAACGTGGGCATGAGTTGATAGCAAATGCCGAT | -0.844 | -0.563 | -0.218 | 0.0414 | -0.376 | -0.695 | -1.12 | -0.195
TAGCCTAGGTCAGATCGGGCCAGTATGCGCTATA | 2.29 | 2.85 | 3.88 | -0.301 | 1.48 | 4.04 | 0.0471 | -0.51
TGTATGAGGTTATAAGATCAGGGAACGTTGCAAA | 0.472 | 1.82 | 1.46 | 1.02 | 1.85 | 2.08 | 0.546 | 0.837
CAAGACAGGTGAGAAGGTAACTCAGCCTCGATTA | 0.607 | 0.784 | 0.824 | -0.536 | 0.481 | 0.413 | 0.475 | -0.249
CCGACTGGGGCATAAGGTTACCGTAAGCCAGCCC | 1.83 | 2.05 | 1.06 | -0.367 | 1.34 | 2.26 | 1.13 | -0.402
TCGAGTAGGTTAGTCGGGGCATTCAACCAACATA | 0.661 | 0.183 | 0.0739 | 0.482 | 0.119 | 1.28 | 0.217 | 0.466
CTCGAAAGGTCGTGCTCAGGTGAGTAAACCAAAC | 2.84 | 5.23 | 4.05 | 1.99 | 4.99 | 4.08 | 0.933 | 0.941
TCCGCTAGGTCAGTTGGTCAGCTAACGAGCTGCC | 2.85 | 2.77 | 3.75 | 0.733 | 1.01 | 1.27 | 0.178 | -0.514
CCAGACAGGTGAGACGGTAACTCAGCCTCGATTA | 0.4 | -0.0368 | 0.0246 | 0.0275 | -0.179 | -0.0755 | 0.114 | 0.029
ACTAGTTGGTCAGCGGAGGTCACACACAATTCGG | 4.09 | 3.96 | 4.21 | 0.9 | 3.77 | 4.32 | 2.89 | 3.02
CGTCAAAGTTCCAGGTAACGTAACAGAAAGCAGC | -0.0356 | 0.18 | 0.454 | 0.141 | 0.0249 | 0.992 | 0.691 | 0.0156
CAAACTAGGTCAAAGAGGTCAAAGTCCGTGCGTA | 5.27 | 6.66 | 6.81 | 3.24 | 7.15 | 4.4 | 2.33 | 6.65
